# From PubChem BioAssay AID1645838 (ICCB-Longwood Screening Facility, Harvard Medical School, 2021)
# About 100 (5%) of roughly 2,000 compounds were called active. Rule as the data show it: active = z-score above about 2; inactive = the rest. This excerpt belongs to a sample that is enriched for actives.
# Test: supercomplex reporter luminescence per Hoechst cell count – Hoechst nuclei count (AID 1645838);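 also: control cybrid cells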;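 as to z-score: higher means more mitochondrial supercomplex formation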
# Conditions: Cells, luminescence/Hoechst cell count ratio; for z-score: stronger effect = higher value; for cell count: measured here: cell number, Hoechst nuclei count
# [1] = library stock concentration (final well concentration not given) 46 uM
# [2] = library stock concentration (final well concentration not given) 278 uM
# [3] = library stock concentration (final well concentration not given) 1.67 mM
# [4] = library stock concentration (final well concentration not given) 10 mM
# [5] = library stock concentration (final well concentration not given) 80 uM
# [6] = library stock concentration (final well concentration not given) 400 uM
# [7] = library stock concentration (final well concentration not given) 2 mM
compound,measurement,setting,value
CCCCCCCCCCCCCCCC(=O)OC[C@@H](O)COP(=O)([O-])OCC[N+](C)(C)C,outcome,,inactive; censored for cell count
COc1cc2c(Oc3ccc4[nH]c(C)cc4c3F)ncnc2cc1OCCCN1CCCC1,z-score,[1],-0.259 (inactive)
same,z-score,[2],-0.207 (inactive)
same,z-score,[3],-0.199 (inactive)
same,z-score,[4],0.419 (inactive)
same,cell count,[1],4900
same,cell count,[2],4920
same,cell count,[3],4790
same,cell count,[4],3820
COc1cc(Nc2c(C#N)cnc3cc(OCCCN4CCN(C)CC4)c(OC)cc23)c(Cl)cc1Cl,outcome,library stock 10 mM,inactive; censored for cell count
same,z-score,[1],-0.0511 (inactive)
same,z-score,[2],0.0803 (inactive)
same,z-score,[3],2.12 (active)
same,cell count,[1],5680
same,cell count,[2],5890
same,cell count,[3],3280
COc1cc2ncnc(Nc3ccc(F)c(Cl)c3)c2cc1OCCCN1CCOCC1,z-score,[5],0.183 (inactive)
same,z-score,[6],0.0655 (inactive)
same,z-score,[7],0.641 (inactive)
same,z-score,[4],1.23 (inactive)
same,cell count,[5],5740
same,cell count,[6],5370
same,cell count,[7],5790
same,cell count,[4],4940
CC1CN(Cc2ccccc2)CC1c1nc2c(cnn2C2CCOCC2)c(=O)[nH]1 (stereo not drawn),z-score,[5],-0.245 (inactive)
same,z-score,[6],-0.201 (inactive)
same,z-score,[7],-0.281 (inactive)
same,z-score,[4],-0.05 (inactive)
same,cell count,[5],6480
same,cell count,[6],6460
same,cell count,[7],6500
same,cell count,[4],5630
CCCCCOc1ccccc1C(O)CC#CCCCC(=O)OC (stereo not drawn),z-score,,-0.738 (inactive)
same,cell count,,4890
COc1cc(C)c(Sc2cnc(NC(=O)c3ccc(CNC(C)C(C)C)cc3)s2)cc1C(=O)N1CCN(C(C)=O)CC1 (stereo not drawn),outcome,library stock 10 mM,inactive; censored for cell count
same,z-score,[5],-0.488 (inactive)
same,z-score,[6],-0.307 (inactive)
same,z-score,[7],0.194 (inactive)
same,cell count,[5],4600
same,cell count,[6],4380
same,cell count,[7],4120
CC(CSC(=O)c1ccccc1)C(=O)N1CC(Sc2ccccc2)CC1C(=O)O (stereo not drawn),z-score,[5],-0.846 (inactive)
same,z-score,[6],-0.854 (inactive)
same,z-score,[7],-0.642 (inactive)
same,z-score,[4],-0.914 (inactive)
same,cell count,[5],6770
same,cell count,[6],5990
same,cell count,[7],6700
same,cell count,[4],6110
CCCCC[C@H](O)/C=C/[C@@H]1[C@@H](C/C=C\CCCC(=O)N(CC)CC)[C@@H](O)C[C@H]1O,z-score,,-1.04 (inactive)
same,cell count,,5830
NC(=O)c1noc(C(CCCC2CCCCC2)CC(=O)NO)n1 (stereo not drawn),z-score,[1],-0.365 (inactive)
same,z-score,[2],-0.421 (inactive)
same,z-score,[3],-0.0342 (inactive)
same,z-score,[4],2.42 (active)
same,cell count,[1],6320
same,cell count,[2],6380
same,cell count,[3],5390
same,cell count,[4],2560
C=C1C(=O)O[C@H](CCCCCCCC)[C@H]1C(=O)O,z-score,,-0.4 (inactive)
same,cell count,,5960
CCCCC/C=C\CCCCCCCCCCCCC(=O)O,z-score,,-0.87 (inactive)
same,cell count,,5480
